From PubChem
KCNQ2 block: rat KCNQ2 potassium channel inhibitors, primary screen, cell-based, CHO-K1, FluxOR thallium flux, B-score; Potassium voltage-gated channel subfamily KQT member 2 (Rattus norvegicus), O88943; 20 min; active compounds read low; B-score at 10 µM; 310,000 compounds, 1.1% hits; AID 2156, 2009;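 active = fluorescence ratio B-score at most minus 3 library SDs, with starting brightness B-score within 2 library SDs, cut at about -5.5 in these data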
Target sequence (O88943 whole entry, looked up): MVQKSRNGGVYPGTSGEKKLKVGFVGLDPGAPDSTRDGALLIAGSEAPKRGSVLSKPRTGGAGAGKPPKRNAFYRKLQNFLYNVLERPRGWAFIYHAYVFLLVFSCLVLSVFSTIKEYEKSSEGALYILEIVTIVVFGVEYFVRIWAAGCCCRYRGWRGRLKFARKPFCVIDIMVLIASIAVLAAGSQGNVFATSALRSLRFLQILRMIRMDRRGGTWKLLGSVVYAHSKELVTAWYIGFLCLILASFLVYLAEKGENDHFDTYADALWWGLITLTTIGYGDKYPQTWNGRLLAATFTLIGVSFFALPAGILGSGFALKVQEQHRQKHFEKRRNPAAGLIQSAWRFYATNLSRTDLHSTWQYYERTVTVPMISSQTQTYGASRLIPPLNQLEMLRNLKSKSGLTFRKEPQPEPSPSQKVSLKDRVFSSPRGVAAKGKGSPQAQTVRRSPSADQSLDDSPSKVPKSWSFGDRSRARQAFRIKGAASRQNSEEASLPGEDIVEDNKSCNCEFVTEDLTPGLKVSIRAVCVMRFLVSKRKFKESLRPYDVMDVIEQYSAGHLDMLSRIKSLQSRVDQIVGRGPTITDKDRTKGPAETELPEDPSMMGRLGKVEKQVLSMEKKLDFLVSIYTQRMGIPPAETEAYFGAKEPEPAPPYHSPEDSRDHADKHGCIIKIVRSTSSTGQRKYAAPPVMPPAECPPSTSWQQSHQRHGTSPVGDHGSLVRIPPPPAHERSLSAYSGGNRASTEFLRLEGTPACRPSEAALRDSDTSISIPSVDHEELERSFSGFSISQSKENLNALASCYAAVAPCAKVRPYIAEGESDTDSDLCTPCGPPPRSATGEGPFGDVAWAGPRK
KCNQ2 enhance: potentiators of rat KCNQ2 potassium channel. 310,000 compounds, 0.54% hits. B-score at 10 µM. CHO-K1 KCNQ2, FluxOR thallium flux fluorescence; active compounds read high. Potassium voltage-gated channel subfamily KQT member 2 (Rattus norvegicus), O88943;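 active = fluorescence ratio B-score at least 3 SD of library B-scores, with initial fluorescence B-score within 3 of them, cut at about 5.3 in these data; same plate scores as AID 2156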;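 note: B-score of peak minus minimum over baseline fluorescence ratio after K+ and Tl+ stimulus; positive B-score means potentiation of KCNQ2 with more thallium influx and brighter signal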
KCNQ2 inh conf: rat KCNQ2 potassium channel inhibitors, confirmation, cell-based, thallium flux | activity change, negative = inhibition, % at 10 µM | shares compounds with KCNQ2 block | KCNQ2-expressing cells, inhibition; active compounds read low | AID 493025, 2011 | 1,000 compounds, 57% hits;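 note: 0% = vehicle wells and values are ratio percent relative to vehicle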
KCNQ1 spec: human KCNQ1 channel inhibition, counter-screen for KCNQ2 inhibitor project, cell-based, FluxOR thallium flux | shares compounds with KCNQ2 block | KCNQ1-expressing cells, FluxOR thallium flux fluorescence; active compounds read low | activity change, negative = inhibition, % at 10 µM | 1,000 compounds, 15% hits;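 active = activity change at least 3 SD of negative controls below their mean in both duplicate wells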;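 note: CHO cells stably transfected with KCNQ1 and depolarized by potassium stimulus; peak minus minimum fluorescence over baseline after thallium addition; 0% = vehicle negative control and -100% = blank without thallium stimulus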
CHO Tl ctr: thallium flux change in parental CHO cells, counter-screen for KCNQ2 inhibitor project; shares compounds with KCNQ2 block; activity change, % at 10 µM; 1,000 compounds, 14% hits; active compounds read low;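 note: 0% = vehicle negative controls with stimulus buffer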
Kir21 conf inh: mouse Kir2.1 channel blockers, retest, confirmation, cell-based, FluxOR thallium flux, duplicate | shares compounds with KCNQ2 enhance | Kir2.1-expressing cells, FluxOR thallium flux fluorescence; active compounds read low | Tl flux remaining, % of negative control (active compounds read low), % at 10 µM | 2,300 compounds, 41% hits;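 active = Primary-screen hit whose thallium flux fell at least 3 control SD below untreated wells in both duplicates, with normal baseline fluorescence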;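 note: 0% = blank wells without stimulus and 100% = stimulated no-compound controls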
HEK293 Tl flux: counter-screen for Kir2.1 inhibitors: effect in parental HEK293 cells; shares compounds with KCNQ2 enhance; FluxOR thallium flux fluorescence; 0% = unstimulated blank wells; FluxOR signal as % of negative control (100 = no effect), % at 10 µM; 2,300 compounds, 19% hits;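 active = dye signal at least 3 control SD above or below untreated wells in both duplicates, raw fluorescence within 3, either direction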;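 note: percent is based on the flux ratio of peak minus minimum fluorescence over baseline F0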
CHO-K1 Tl ctr: nonspecific thallium flux increase in parental CHO-K1, confirmation, counter-screen for KCNQ2 potentiator project, cell-based, FluxOR thallium flux, duplicate; 1,200 compounds, 43% hits; shares compounds with KCNQ2 enhance; parental CHO-K1 cells, FluxOR thallium flux fluorescence; zero = vehicle mean+3SD, 100% = vehicle-minus-blank window; activity increase over 3SD of controls, % at 10 µM;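 active = signal rise of at least 3 SD above the untreated control mean, in both duplicate wells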;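 note: counter screen of KCNQ2 potentiator hits so any rise reflects channel-independent effects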
KCNQ1 pot spec: human KCNQ1 channel potentiation off-target, confirmation, selectivity assay for KCNQ2 potentiator project, cell-based, CHO, FluxOR thallium flux. shares compounds with KCNQ2 enhance. CHO KCNQ1 stable, FluxOR thallium flux fluorescence; beyond 3SD, as % of vehicle-control signal. activation over 3SD threshold, % at 10 µM. 1,200 compounds, 28% hits. AID 2283, 2010;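 active = fluorescence ratio rise of at least 3 SD of vehicle wells above their mean, in both replicate wells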;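 note: 0% = vehicle mean plus 3 SD and 100% = vehicle minus unstimulated blank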
KCNQ2 pot confirm: rat KCNQ2 channel potentiators, confirmation, cell-based, CHO, FluxOR thallium flux, duplicate. shares compounds with KCNQ2 enhance. CHO-KCNQ2 cells, FluxOR thallium flux fluorescence. potentiation, less the hit threshold, % at 10 µM. 1,200 compounds, 68% hits. AID 2287, 2010;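 active = fluorescence ratio rising 3 SD or more over the vehicle control mean in both replicates, plus primary screen hit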;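 note: peak minus minimum thallium fluorescence divided by baseline after K/Tl stimulus; 0% = vehicle mean plus 3 SD and 100% = vehicle minus unstimulated blank difference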
Kir2-1 sel: mouse Kir2.1 channel activation off-target, confirmation, selectivity assay for KCNQ2 potentiator project, cell-based, HEK293, FluxOR thallium flux; activity over 3SD threshold, % at 10 µM; HEK293 Kir2.1, FluxOR thallium flux fluorescence; 1,200 compounds, 2% hits; shares compounds with KCNQ2 enhance;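 active = fluorescence ratio rise of at least 3 SD above the vehicle-control mean, seen in both replicates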;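 note: 0% = vehicle mean plus 3 SD and 100% = vehicle minus no-stimulus blank window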
KCNQ2 W236L MoA: potentiators of retigabine-insensitive KCNQ2 W236L, mechanism study for KCNQ2 potentiator project, cell-based, rat KCNQ2 W236L, CHO, automated patch clamp; current increase over 3SD of negative controls (%), active compounds read high, % at 25 µM; automated patch clamp current; shares compounds with KCNQ2 enhance; AID 2558, 2010; 940 compounds, 10% hits;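 active = current increase at least 3 SD of the untreated controls above them in both duplicate recordings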
* hit, by the source's call; i = inactive; · = no result given. This is a sample that favours compounds with a hit; in the whole collection about 1.6% have one here. Unless noted, the rule behind the calls is not given here.

SMILES	KCNQ2 block	KCNQ2 enhance	Kir21 conf inh	HEK293 Tl flux	others
COc1ccc2c(c1)/C(=C/c1cnc[nH]1)C(=O)N2	i	6.8*	i	i	CHO-K1 Tl ctr=-6;KCNQ1 pot spec=-17;KCNQ2 pot confirm=10*;Kir2-1 sel=-46;KCNQ2 W236L MoA=i
Cc1c2cnn(CC(=O)N3CCC4(CC3)OCCO4)c(=O)c2c(C)n1Cc1cccc(Cl)c1	i	0.68	·	·
Fc1ccc(CCNCc2ccccc2Cl)cc1	i	0.28	·	·
COC(=O)C1=C(c2ccc(S(C)(=O)=O)cc2)C[C@@H]2CC[C@H]1N2C(=O)NC(C)C	i	0.37	·	·
CCCCn1c(=O)c(C(=O)NCCc2ccccc2)c(O)c2ccccc21	i	·	·	·
O=c1[nH]c(O)c(N=Nc2cc([N+](=O)[O-])ccc2O)c(=O)[nH]1	i	·	·	·
Cc1cc(-c2ccccc2)cc(-c2ccccc2)[n+]1CCc1ccccc1	-5.7*	-5.7	45%*	i
O=C(c1ccc(Cl)cc1)C1CCCN(C2CCSCC2)C1 (stereo unspecified)	i	·	·	·
O=c1cccc2n1CC1CC2CN(Cc2cccc(Cl)c2Cl)C1 (stereo unspecified)	i	·	38%*	i
COc1cc2[nH]c(C(=O)N3CCC4(CC3)OCCO4)cc2c(OC)c1OC	i	·	·	·
CCOC(=O)C1(c2ccccc2)CCN(CC(=O)Nc2cccc3ccccc23)CC1	i	·	·	·
CCOc1cccc(=NC2CCCCC2)c2c(C)n(C)c(C)c12	i	2.6	·	·
O=[N+]([O-])c1ccccc1-c1cc(-c2ccccc2)cc(-c2ccccc2)[n+]1Cc1ccccc1Cl	-7.4*	-7.4	22%*	i
Fc1ccc(C[n+]2c(-c3ccccc3)cc(-c3ccccc3)cc2-c2ccccc2)cc1	-6.3*	-6.3	24%*	i
CC(=O)OC(C)(C)/C=C/C(=O)C(C)(O)C1[C@H](O)C[C@@]2(C)C3CC=C4C(CC[C@@H](O)C4(C)C)[C@]3(CO)C(=O)C[C@]12C (stereo partly specified)	i	7.1*	i	i	CHO-K1 Tl ctr=-10;KCNQ1 pot spec=-22;KCNQ2 pot confirm=9.0*;Kir2-1 sel=-38;KCNQ2 W236L MoA=i
O=C(Cc1ccccc1)Oc1cccc(-n2cnnn2)c1	i	0.08	·	·
CC/C(=C\C=C\[C@@H]1C=C[C@@H]2CCC[C@H]2[C@@H]1C(=O)c1ccc[nH]1)[C@@H]1O[C@@H]([C@@H](C)C(=O)O)CC[C@@H]1C	i	28*	·	·	CHO-K1 Tl ctr=-14;KCNQ1 pot spec=-19;KCNQ2 pot confirm=74*;Kir2-1 sel=-48;KCNQ2 W236L MoA=i
CCCCCCNC(=O)N[C@H](Cc1ccc(O)cc1)C(=O)NCCC[C@H]1CN2C(=NC[C@H]2CCC)N1CC1CCC1	i	·	·	·
CCOc1ccc(Cl)cc1CNCCc1ccc(F)cc1	i	·	24%*	i
O=P(O)(O)/C=C(\Cl)c1ccccc1	i	·	·	·
Cc1ccc(-c2cc(-c3ccc(C)cc3)[n+](-c3ccc(C(=O)[O-])cc3)c(-c3ccc(C)cc3)c2)cc1	i	·	i	i
COc1ccc(C(=O)O/N=C(/C(N)=O)P(=O)(OC(C)C)OC(C)C)cc1	i	6.4*	i	i	CHO-K1 Tl ctr=-7;KCNQ1 pot spec=4.2*;KCNQ2 pot confirm=27*;Kir2-1 sel=-51;KCNQ2 W236L MoA=i
COc1ccc(CNCCc2c(C)[nH]c3ccc(OC(F)(F)F)cc23)c(OC)c1	i	·	i	i
CCN(CC)P(=S)(c1c(C)nc2ccccn12)c1c(C)nc2ccccn12	i	0.64	·	·
Cc1ccc2cc(CNCCc3ccccc3C)c(=O)[nH]c2c1	i	1.1	·	·
SMILES	KCNQ2 block	KCNQ2 enhance	Kir21 conf inh	HEK293 Tl flux	others
c1ccc(CNCCc2c[nH]c3ccccc23)cc1	i	·	·	·
CCCOC(=O)c1ccc(-[n+]2c(-c3ccccc3)cc(-c3ccccc3)cc2-c2ccccc2)cc1	-6.9*	-6.9	36%*	i
Cc1[nH]c2ccc(OC(F)(F)F)cc2c1CCNCc1ccc(Cl)cc1	-7.7*	-7.7	16%*	i
CCCCSP1(=S)NCCCO1 (stereo unspecified)	i	0.01	·	·
O=C(CF)NC(NC(=S)Nc1ccccc1O)C(Cl)(Cl)Cl (stereo unspecified)	i	·	·	·
C=CCn1c(O)c(C(CC)=Nc2ccc(N(C)C)cc2)c(=O)[nH]c1=O	i	0.3	·	·
CN1CCN(c2nc3ccccc3c(=O)n2-c2ccccc2)CC1	i	·	·	·
N#CC(C#N)=NNc1ccc(-n2ccc(C(F)(F)F)n2)cc1	i	4.8	60%*	73%*
CC1=CC2/C=C(\C)CCC(O)C(O)/C=C/C(=O)C23C(=O)NC(CC(C)C)C3C1C (stereo unspecified)	i	·	64%*	i
CCN(CC)S(=O)(=O)c1cccc(N=Nc2c(O)n(CC)c(=S)n(CC)c2=O)c1	i	·	·	·
CN[C@@H]1C[C@@H](c2ccc(Cl)c(Cl)c2)c2ccccc21	i	·	28%*	i
